These results are taken from PubChem BioAssay (NCATS).

Results filed as inconclusive are left out. Calls of active or inactive are those of the source. Unless noted, the call rests on the fitted dose curve; in most records, active means well fitted curve in the direction sought with a large enough effect; inconclusive means small, poorly fitted or top-dose-only effect, or another doubt; inactive means no such curve, though single readings can be large; an effect the other way counts as inactive or inconclusive.

The nature of assay [1]: Primary fluorescence-based thiol-reactive (MSTI) qHTS assay for identification of artifact compounds. (AID 1845221).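 Further: thiol-reactive compounds lower the probe fluorescence signal; nearly all actives have a fitted effect of over 65% in size.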 The procedure, abridged: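 Curve-fitted percent inhibition (4-parameter Hill) derived from fluorescence, Ex 525/Em 598 nm, scaled with Acetyl-MSTI and MSTI; 1 h incubation at room temperature.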
The next assay concerns Es-2. The assay is described as follows: Primary qHTS to identify gynecologic anti-cancer compounds using libraries of approved drugs and bioactive compounds (AID 1345084). Further: nearly all actives have a fitted effect of over 55% in size. Further: potency means the concentration at half of the fitted maximal effect. On activity change, negative = cytotoxicity: on the % scale 0 is the no-effect control and ±100 the full control effect. As to conditions: Gynecologic cancer cell panel viability, ATPlite luminescence, 48 h; series mostly up to 57.5 µM. In outline:
(§1)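 Cytotoxicity screen measuring ATP content by luciferase luminescence. Each compound is applied at five concentrations for 48 h at 37 C with 5% CO2.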

The test system of a further assay is PA-1. Described as above. As to conditions: Gynecologic cancer cell panel viability, ATPlite luminescence, 48 h; series mostly up to 57.5 µM. The procedure, abridged: as §1
The test system of a further assay is C33A. Described as above. As to conditions: Gynecologic cancer cell panel viability, ATPlite luminescence, 48 h; series mostly up to 57.5 µM. The procedure, abridged:
as §1

The test system of another assay is CASKI. Described as above. As to conditions: Gynecologic cancer cell panel viability, ATPlite luminescence, 48 h; series mostly up to 57.5 µM. The procedure, abridged: as §1
The test system of another assay is SKOV3. The assay is described as above. To be noted: Gynecologic cancer cell panel viability, ATPlite luminescence, 48 h; series mostly up to 57.5 µM. The procedure, abridged: as §1
The subject of the next assay is Tov-21-G. The description is as above. To be noted: Gynecologic cancer cell panel viability, ATPlite luminescence, 48 h; series mostly up to 57.5 µM. In outline:
as §1

The target of assay [2] is Cytochrome P450 2D6 (Homo sapiens) (UniProt P10635). The assay is described as follows: Cytochrome P450 family 2 subfamily D member 6 (CYP2D6) small molecule antagonists: luciferase biochemical (cell-free) qHTS assay (AID 1645840; active means well fitted curve in the direction sought with a large enough effect in the repeat runs; an effect the other way counts as inactive or inconclusive; further: nearly all actives have a fitted effect of over 55% in size; further: potency means the concentration at half of the fitted maximal effect; on activity change, negative = inhibition: on the % scale 0 is the no-effect control and ±100 the full control effect). In outline: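 P450-Glo CYP2D6 system: proluciferin substrate converted by enzyme to luciferin, read by luminescence proportional to activity. Enzyme-substrate mix with compound 10 min at room temperature, then NADPH regeneration 1 h before detection reagent.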

Assay [3] deals with Cytochrome P450 2C9 (Homo sapiens) (UniProt P11712). The assay is described as follows: Cytochrome P450 family 2 subfamily C member 9 (CYP2C9) small molecule antagonists: luciferase biochemical (cell-free) qHTS assay (AID 1645842; active means well fitted curve in the direction sought with a large enough effect in the repeat runs; an effect the other way counts as inactive or inconclusive; further: nearly all actives have a fitted effect of over 55% in size; further: potency means the concentration at half of the fitted maximal effect). The procedure, abridged:
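P450-Glo CYP2C9 system: proluciferin substrate with enzyme in mix containing 0.4% BSA, 10 min at room temperature, then NADPH regeneration solution added and incubated 1 h at 37C. Detection reagent stopped reaction; luminescence read after 20 min as RLU.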

A further assay deals with CAOV3. The assay can be described thus: Primary qHTS to identify gynecologic anti-cancer compounds using libraries of approved drugs and bioactive compounds (AID 1345084). Further: nearly all actives have a fitted effect of over 55% in size. Further: potency means the concentration at half of the fitted maximal effect. On activity change, negative = cytotoxicity: on the % scale 0 is the no-effect control and ±100 the full control effect. To be noted: Gynecologic cancer cell panel viability, ATPlite luminescence, 48 h; series mostly up to 57.5 µM. The procedure, abridged: as §1
For assay [4], the target named is Catechol O-methyltransferase (Homo sapiens) (UniProt P21964). The assay can be described thus: Confirmatory Screen for Target Class Profiling of Small Molecule Inhibitors of Methyltransferases (AID 1745852). On activity change, negative = inhibition: on the % scale 0 is the no-effect control and ±100 the full control effect. As to conditions: MTase-Glo luminescence, SAH detection, recombinant enzyme; measured here: COMT max response; stronger effect = lower value.
In assay [5] the target is Guanidinoacetate N-methyltransferase (Homo sapiens) (UniProt Q14353). The description is as above. To be noted: activity change, negative = inhibition: at 57.3 µM (top of the series) unless noted.
For assay [6], the target named is Nicotinamide N-methyltransferase (Homo sapiens) (UniProt P40261). The assay is described as above. To be noted: MTase-Glo luminescence, SAH detection, recombinant enzyme; measured here: NNMT max response; stronger effect = lower value.
Assay [7] addresses Phenylethanolamine N-methyltransferase (Homo sapiens) (UniProt P11086). Described as above. To be noted: MTase-Glo luminescence, SAH detection, recombinant enzyme; measured here: PNMT max response; stronger effect = lower value.
For assay [8], the target named is Cytochrome P450 3A4 (Homo sapiens) (UniProt P08684). The assay can be described thus: qHTS Assay for Activators of Cytochrome P450 3A4 (AID 885). Further: nearly all actives have a fitted effect of over 65% in size. The procedure, abridged: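 Human CYP3A4 dealkylates Luciferin-PPXE to luciferin, which luciferase detection converts to light. Substrate was at its KM (25uM), buffer 200mM KPO4, reaction 60 min at RT.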
Cytochrome P450 3A4 (Homo sapiens), sequence (P08684 whole entry, looked up): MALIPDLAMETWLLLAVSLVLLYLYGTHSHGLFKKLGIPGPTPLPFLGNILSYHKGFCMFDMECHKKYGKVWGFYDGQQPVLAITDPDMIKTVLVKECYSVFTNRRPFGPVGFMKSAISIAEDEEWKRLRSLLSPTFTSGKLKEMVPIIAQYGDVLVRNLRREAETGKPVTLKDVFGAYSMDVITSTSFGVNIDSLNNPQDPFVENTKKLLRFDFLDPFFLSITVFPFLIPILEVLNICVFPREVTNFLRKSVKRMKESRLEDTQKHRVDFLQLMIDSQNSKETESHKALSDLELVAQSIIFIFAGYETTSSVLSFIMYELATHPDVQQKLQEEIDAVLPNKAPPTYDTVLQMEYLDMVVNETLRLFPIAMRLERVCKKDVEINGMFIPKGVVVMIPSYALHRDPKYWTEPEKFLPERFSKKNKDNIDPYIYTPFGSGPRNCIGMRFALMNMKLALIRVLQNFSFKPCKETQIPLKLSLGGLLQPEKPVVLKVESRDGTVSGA

Cytochrome P450 2D6 (Homo sapiens), sequence (P10635 whole entry, looked up): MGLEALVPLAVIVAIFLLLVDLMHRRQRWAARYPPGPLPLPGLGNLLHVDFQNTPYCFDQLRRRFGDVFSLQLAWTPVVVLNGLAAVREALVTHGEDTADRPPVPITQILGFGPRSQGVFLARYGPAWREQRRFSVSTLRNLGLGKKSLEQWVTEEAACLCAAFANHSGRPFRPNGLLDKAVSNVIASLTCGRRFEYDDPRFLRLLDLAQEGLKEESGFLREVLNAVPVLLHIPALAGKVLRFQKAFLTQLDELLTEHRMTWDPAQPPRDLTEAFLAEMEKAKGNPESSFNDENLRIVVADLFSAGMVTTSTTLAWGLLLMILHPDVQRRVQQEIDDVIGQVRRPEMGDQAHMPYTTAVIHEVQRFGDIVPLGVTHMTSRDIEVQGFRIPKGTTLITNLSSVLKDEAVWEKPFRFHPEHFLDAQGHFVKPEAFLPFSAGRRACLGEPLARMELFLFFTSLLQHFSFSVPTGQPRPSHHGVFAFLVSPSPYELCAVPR
Cytochrome P450 2C9 (Homo sapiens), sequence (P11712 whole entry, looked up): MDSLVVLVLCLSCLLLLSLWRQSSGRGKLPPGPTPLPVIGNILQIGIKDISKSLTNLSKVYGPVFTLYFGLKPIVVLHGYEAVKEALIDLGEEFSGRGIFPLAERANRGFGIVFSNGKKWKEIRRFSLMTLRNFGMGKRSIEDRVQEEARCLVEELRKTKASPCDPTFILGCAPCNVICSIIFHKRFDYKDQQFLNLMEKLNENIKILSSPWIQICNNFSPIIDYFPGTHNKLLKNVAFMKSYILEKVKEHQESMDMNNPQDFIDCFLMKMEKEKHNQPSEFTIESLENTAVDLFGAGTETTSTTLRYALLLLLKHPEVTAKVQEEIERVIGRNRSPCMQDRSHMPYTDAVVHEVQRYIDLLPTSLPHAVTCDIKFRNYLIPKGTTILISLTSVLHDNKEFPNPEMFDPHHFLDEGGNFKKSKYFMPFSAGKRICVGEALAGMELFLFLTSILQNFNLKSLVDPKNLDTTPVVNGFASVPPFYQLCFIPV
Phenylethanolamine N-methyltransferase (Homo sapiens), sequence (P11086 whole entry, looked up): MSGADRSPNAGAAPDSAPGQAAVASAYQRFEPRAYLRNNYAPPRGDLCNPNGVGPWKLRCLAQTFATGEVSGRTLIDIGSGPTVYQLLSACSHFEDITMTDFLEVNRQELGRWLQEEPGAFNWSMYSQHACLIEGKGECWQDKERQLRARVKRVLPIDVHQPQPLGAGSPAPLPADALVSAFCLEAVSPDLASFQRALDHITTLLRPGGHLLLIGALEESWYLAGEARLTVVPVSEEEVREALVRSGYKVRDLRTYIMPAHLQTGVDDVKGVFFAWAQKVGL
Catechol O-methyltransferase (Homo sapiens), sequence (P21964 whole entry, looked up): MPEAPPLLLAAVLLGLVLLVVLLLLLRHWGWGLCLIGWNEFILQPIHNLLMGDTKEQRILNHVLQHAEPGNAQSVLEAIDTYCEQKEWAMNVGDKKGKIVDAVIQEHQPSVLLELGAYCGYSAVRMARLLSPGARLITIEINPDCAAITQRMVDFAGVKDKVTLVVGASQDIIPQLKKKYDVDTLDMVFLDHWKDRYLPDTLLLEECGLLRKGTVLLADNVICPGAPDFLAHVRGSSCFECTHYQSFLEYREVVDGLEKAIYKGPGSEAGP
Nicotinamide N-methyltransferase (Homo sapiens), sequence (P40261 whole entry, looked up): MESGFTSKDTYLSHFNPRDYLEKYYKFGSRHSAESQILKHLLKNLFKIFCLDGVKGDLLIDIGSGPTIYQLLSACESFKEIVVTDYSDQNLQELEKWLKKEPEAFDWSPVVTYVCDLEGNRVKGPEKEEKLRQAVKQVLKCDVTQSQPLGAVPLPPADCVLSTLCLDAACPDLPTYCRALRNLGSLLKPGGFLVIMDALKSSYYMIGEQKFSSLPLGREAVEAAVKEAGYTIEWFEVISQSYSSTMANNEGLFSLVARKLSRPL

For the molecule `Fc1ccc(C2CCNC[C@H]2COc2ccc3c(c2)OCO3)cc1` (stereo partly specified), the Potency result (in assay [1]; in the assay with PA-1) was “inactive” in each case. In addition, in the assay on Es-2, the Potency was 22.4 µM (active).

For `N#Cc1ccc(-c2ccc(NC(=O)Nc3ccc(-c4ccnc5nc[nH]c45)cc3)cc2)cc1`, in [1], the Potency result is “inactive”. Further, in the assay on C33A, the Potency is 5.01 µM (active).

For the molecule `COC1CC(=O)C23C(=O)NC(CC(C)C)C2C(C)C(C)=CC3/C=C(\C)CCC(O)C1O` (stereo unspecified), the Potency entry (in [1]; in the assay on CASKI; in the assay on Es-2; in the assay on SKOV3; in the assay with Tov-21-G) was “inactive” throughout.

With `COc1ccc(NC(=O)N2CCc3c2ccc2ccccc32)cc1N1CCN(C)CC1`, in assay [2], the Potency was 19 µM (active). In addition, the Potency entry in the assay with CASKI, in the assay on Es-2 and in the assay with Tov-21-G was “inactive” in each case.

For the molecule `O=C(/C=C/n1cnc(-c2cc(C(F)(F)F)cc(C(F)(F)F)c2)n1)NNc1cnccn1`, the Potency result (in assay [1]; with C33A; in the assay on CASKI) was “inactive” each time. In addition, the Potency with PA-1 is 10 µM (active).

For the molecule `CC1CCC2(NC1)OC1CC3C4CC=C5CC(O[C@@H]6O[C@H](CO)[C@@H](O[C@@H]7O[C@@H](C)[C@H](O)[C@@H](O)[C@H]7O)[C@H](O)[C@H]6O[C@@H]6O[C@@H](C)[C@H](O)[C@@H](O)[C@H]6O)CCC5(C)C4CCC3(C)C1C2C` (stereo partly specified), the activity change, negative = cytotoxicity was -25.1% [at 11.6 µM] (inactive) with CASKI and -23.3% [at 11.6 µM] (inactive) in the assay on Tov-21-G.

Turning to `CCOc1cc(CNC2CCCC2)cc(Cl)c1OCc1ccc(Cl)cc1`, the Potency in [2] is 1.51 µM (active); in [3], 19 µM (active); with CAOV3 it was 22.4 µM (active).

Consider `c1ccc(Cn2c(-c3ccc(OCC(C4CCNCC4)n4c(-c5ccccc5)nc5ccccc54)cc3)nc3ccccc32)cc1` (stereo unspecified), for which the activity was -14.2% in assay [4], -61.3% in [6] and -1.77% in assay [7]. In addition, the activity change, negative = inhibition in [5] was -5.98%. Besides, the Potency entry in the assay with CASKI, in the assay on Es-2, in the assay with PA-1 and in the assay with Tov-21-G was “inactive” throughout.

As for `C=CC(=O)Nc1cccc(Nc2nc(Nc3ccc(Oc4ccnc(C(=O)NC)c4)cc3)ncc2F)c1`, in [3], the Potency is 1.51 µM (active). For the same molecule, the activity was -5.97% in assay [4], -53.4% in [6] and -10.6% in [7]. For the same molecule, the activity change, negative = inhibition in assay [5] was -5.15%. In addition, the Potency entry (in assay [1]; in the assay with C33A; in the assay on CASKI) was “inactive” each time.

On to `NC(=Nc1ccc(CCNCc2cccc(Cl)c2)cc1)c1cccs1`, for which the Potency in assay [2] is 0.477 µM (active); in assay [3], 12 µM (active). Besides, the Potency entry (in assay [1]; in the assay with Es-2; in the assay with PA-1; with Tov-21-G) was “inactive” each time.

On to `COc1cc(N2CCN(C)CC2)ccc1Nc1nccc(-c2cn(C)c3cnccc23)n1`, for which the Potency result (in assay [2]; in assay [3]; in the assay on Tov-21-G) was “inactive” each time. Further, the Potency in the assay on SKOV3 is 12.6 µM (active).

On to `CCOc1ccc(-c2nc(-c3cccc4c3CCC4NCCO)no2)cc1OCC` (stereo unspecified), for which the Potency entry (in [2]; in [3]; in [1]; with C33A; in the assay on CASKI; in the assay with PA-1) was “inactive” each time. For the same molecule, the Potency entry in the assay on Tov-21-G was “inactive”.

Take `COC(=O)/C=C/C(=O)N(O)CCCCNCc1ccc(COC(=O)Nc2cccc3ccccc23)cc1`: the Potency result (in assay [1]; in the assay on Tov-21-G) was “inactive” throughout.

Regarding `C=C1C(=O)O[C@H]2[C@H]1[C@@H](OC(=O)/C(C)=C\C)C[C@]1(C)O[C@@H]1[C@H]1O[C@H]1C(=C)[C@H]2O`, the results for the Potency in the assay on Es-2 and with PA-1 were 11.2 µM (active) and 12.6 µM (active), respectively.

For the molecule `CC(C)=CCC/C(C)=C/CC/C(C)=C/CSc1ccccc1C(=O)O`, in assay [8], the Potency result is “inactive”.
